# From PubChem BioAssay
# CYP2C19 inh: blocks human cytochrome P450 2C19; P33261; CYP2C19 Supersomes, luciferin-H EGE luminescence, 30 min; inhibition, % at 5 µM; hit rate 21% among 96,000;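 active = CYP2C19 inhibition above a set limit at 5 µM in the primary screen, cut at about 50% in these data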;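 also: plate controls were negative control wells for no effect and 2.5 mM tranylcypromine positive control for full effect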
# Target sequence (P33261 whole entry, looked up): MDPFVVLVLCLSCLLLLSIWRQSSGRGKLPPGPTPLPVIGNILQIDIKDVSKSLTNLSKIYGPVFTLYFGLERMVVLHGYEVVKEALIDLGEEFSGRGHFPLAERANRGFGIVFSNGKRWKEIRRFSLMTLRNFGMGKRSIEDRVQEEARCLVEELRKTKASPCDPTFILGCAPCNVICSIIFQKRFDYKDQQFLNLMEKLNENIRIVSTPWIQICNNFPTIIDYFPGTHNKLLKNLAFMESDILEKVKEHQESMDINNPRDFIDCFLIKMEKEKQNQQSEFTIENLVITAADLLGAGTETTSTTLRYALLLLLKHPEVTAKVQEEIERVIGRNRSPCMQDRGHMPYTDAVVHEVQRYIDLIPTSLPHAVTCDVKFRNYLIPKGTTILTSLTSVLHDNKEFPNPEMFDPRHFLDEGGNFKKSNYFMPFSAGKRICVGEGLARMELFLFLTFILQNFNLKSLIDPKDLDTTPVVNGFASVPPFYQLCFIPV
# CYP2C9 activ: activators of human CYP2C9; P11712; recombinant CYP2C9, luciferin-H conversion, luminescence; stronger effect = higher value; factor 1 = untreated enzyme, 0 = blocked; activation factor at 5 µM; hit rate 1.4% among 96,000; AID 1024;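 active = activation factor of 2 or more for CYP2C9 at a 5 µM dose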;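 also: 0 = sulfaphenazole-blocked wells and 1 = vehicle-only wells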
# CYP2C9 inh: blocks human cytochrome P450 2C9; P11712; CYP2C9 Supersomes, luciferin-H conversion, luminescence; inhibition, % at 5 µM; hit rate 20% among 96,000; AID 777;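 active = blocking of liver enzyme CYP2C9 beyond about 50% at 5 µM, limit read from the data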
# PostGolgi ctrl: inhibits growth of the yeast control strain | inhibition, % at 10 µM | hit rate 5% among 98,000 | efflux-deficient yeast background strain, growth absorbance A615, 16 h
# CYP2C19 activ: activators of human cytochrome P450 2C19. 96,000 tested, under 10 active. activation factor at 5 µM. recombinant CYP2C19, luciferin-H EGE luminescence; stronger effect = higher value; 0 = fully inhibited enzyme, 1 = untreated enzyme;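 active = activation factor of at least 2 at 5 µM in the primary screen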;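 also: 0 = wells with 2.5 mM tranylcypromine and 1 = vehicle-only wells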
# PostGolgi yeast: growth inhibition of a yeast mutant, post-Golgi transport screen | post-Golgi transport phenotypic cell assay | inhibition, % at 10 µM | hit rate 0.9% among 98,000;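 also: yeast cells grown in 1536-well plates; yeast grown about 18 h at 30C before absorbance read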
# * = called active by the depositor; / = no result given. The list is not random: actives were taken first. Their share in the collection is about 32%. Rule as the data show it, unless noted: active = inhibition above about 30%; inactive = the rest.
SMILES,CYP2C19 inh,CYP2C9 activ,CYP2C9 inh,PostGolgi ctrl,CYP2C19 activ,PostGolgi yeast
O=C(CSCc1ccccc1Cl)NN1C(=O)c2ccccc2C1=O,49,0.5,51*,-1,0.5,0
CCOC(=O)c1cccc(NC(=O)Cn2cc3c(n2)CCC(C)C3)c1 (stereo not drawn),29,0.2,75*,10,0.7,-2
O=C(CCn1ccc2ccccc21)Nc1ccc(N2CCOCC2)cc1,55*,0.7,28,6,0.4,3
O=C(c1cn(-c2ccccc2)nc1-c1cccs1)N1CCOCC1,15,0.6,38,-5,0.9,2
O=C(CC(c1ccccc1)c1cc(Br)ccc1O)NCc1ccco1 (stereo not drawn),99*,0,99*,5,0,-5
COc1ccc(CCN=CC2=C(O)CCCC2=O)cc1OC,-10,1.1,-12,6,1.1,9
CCOC(=O)COc1ccc2c(c1)C(=O)CC1(CCN(C(C)=O)CC1)O2,-7,1,-1,4,1.1,-16
CCCSCCCNC(=O)Cn1cc2c(n1)CCC(C)C2 (stereo not drawn),51*,0.5,47,17,0.5,4
O=C(CCn1c(=O)c2ccccc2n(Cc2ccccc2)c1=O)NCc1ccc2c(c1)OCO2,52*,0.7,34,13,0.5,18
Cc1ccc(S(=O)(=O)N(CC(=O)N2CCC(C(N)=O)CC2)c2cccc(C(F)(F)F)c2)cc1,16,0.5,45,5,0.8,43*
CCOC(=O)c1cc(-c2ccccc2)sc1NC(=O)CSc1nnnn1C,33,0.7,26,15,0.7,-2
CCOC(=O)c1ccc(NS(=O)(=O)c2ccc3[nH]c(=O)[nH]c3c2)cc1,29,0.2,75*,17,0.7,-1
O=C(Nc1nc2ccccc2[nH]1)c1ccccc1,42,0.8,18,-4,0.6,-13
CCOC(=O)c1c(C)oc2cc(Br)c(OC(C)C(=O)OCC)cc12 (stereo not drawn),94*,0.1,91*,19,0.1,-9
CCOC(=O)C1=C(C)SC2=NS(=O)(=O)CCN21,40,1,-2,2,0.6,-5
Cc1cc(C)c(S(=O)(=O)NCc2cn3c(C)csc3n2)cc1C,18,1.2,-18,-2,0.8,-5
CCc1ccc(NS(=O)(=O)c2cccs2)cc1,56*,0.3,67*,6,0.4,12
Cc1cc(NC(=O)CSc2nnc(-c3ccco3)o2)no1,-4,1.1,-8,6,1,2
CS(=O)(=O)N(CC(=O)N1CCN(c2ccc(F)cc2)CC1)c1ccc(F)c(Cl)c1,71*,1.9,-87,0,0.3,3
COc1cccc(NC(=O)C2CCN(S(=O)(=O)c3ccc4c(c3)OCCO4)CC2)c1,37,1.5,-45,-3,0.6,-5
CC(C)CNC(=O)c1ccccc1Oc1ccccc1,75*,0.6,40,3,0.2,25
Cc1nc2c(-c3ccccc3)c(C)nn2c(C)c1CCC(=O)NC(C)CCc1ccco1 (stereo not drawn),52*,0.6,38,13,0.5,0
CCn1c(=O)cc(SCC(=O)N2CCN(c3ccccc3F)CC2)c2ccccc21,41,2.2*,-121,13,0.6,10
Cc1ccc(S(=O)(=O)CCc2nc3ccccc3s2)cc1C,58*,0.7,29,-2,0.4,-7
Nc1n[nH]c(-c2ccccc2)c1-c1ccccc1,16,0.9,10,4,0.8,15
SMILES,CYP2C19 inh,CYP2C9 activ,CYP2C9 inh,PostGolgi ctrl,CYP2C19 activ,PostGolgi yeast
Cc1cc(C)c(C)c(OCc2nc(-c3cccnc3)no2)c1,68*,0.8,22,0,0.3,-6
COc1ccccc1S(=O)Cc1ccc(C(=O)O)o1 (stereo not drawn),/,/,/,22,/,-5
COc1ccccc1OCCCc1c(C)n[nH]c1C,67*,0.9,6,100*,0.3,109*
Cc1cc(C2C(C#N)=C(N)OC3=C2C(=O)CCC3)c(C)s1 (stereo not drawn),51*,0.8,22,15,0.5,9
CCN1CCN(c2ncc(C(=O)Nc3cc(Cl)ccc3OC)c3ccccc23)CC1,15,1.7,-66,3,0.8,-4
CS(=O)(=O)N(CC(=O)NCCSC1CCCCC1)c1ccc2c(c1)OCO2,70*,0.4,56*,15,0.3,1
Cc1ccc(NC(=O)c2cc(N3C(=O)C4CC=CCC4C3=O)ccc2N2CCCCC2)cc1 (stereo not drawn),5,1,-2,16,1,5
O=c1nc(NCc2ccco2)sc2ncccc12,-9,0.9,7,1,1.1,0
CCOc1ccc(OCC)c(NC(=O)C2CCN(S(=O)(=O)c3cccnc3)CC2)c1,55*,0.7,32,1,0.5,9
CCOc1ccccc1NC(=O)c1c(NC(=O)CNCc2ccco2)sc2c1CCC2,4,0.8,16,/,1,/
COc1ccc2[nH]cc(C3N4CC5(C)CN3CC(C)(C4)C5=O)c2c1 (stereo not drawn),22,1.1,-9,-3,0.8,-9
CCC(Sc1nc(=O)cc(N)n1CCc1ccccc1)C(=O)Nc1cc(C)on1 (stereo not drawn),39,0.7,27,1,0.6,0
COC(=O)C(NC(=O)c1ccccc1)=C1C=C(C)OC(C)=C1,5,1,-4,0,0.9,5
COc1ccc(CCNC(=O)COC(=O)c2cnc(C)cn2)cc1,5,0.7,27,-3,1,-7
CC(=O)c1cccc(NC(=O)NCc2ccco2)c1,30,0.6,41,1,0.7,-6
CCn1c(SCCC(=O)Nc2ccccc2)nnc1-c1ccc(OC)cc1,93*,0.4,62*,3,0.1,2
CC(=O)c1cccc(NC(=O)C2CCCN2S(=O)(=O)c2cccc3cccnc23)c1 (stereo not drawn),56*,0.1,92*,8,0.4,8
CC1CCCCN1C(=O)c1cc(F)c(F)cc1Cl (stereo not drawn),41,1,5,9,0.6,0
Cc1ccc(S(=O)(=O)/N=S(/C)c2ccccc2)cc1 (stereo not drawn),12,1.5,-52,-4,0.9,-1
Cc1ccc2occ(C(c3nnnn3Cc3ccccc3)N3CCOCC3)c(=O)c2c1 (stereo not drawn),31,0.7,28,23,0.7,21
CSc1nc2n(n1)C(c1ccccn1)C1=C(CC(C)(C)CC1=O)N2 (stereo not drawn),-1,1.1,-6,-2,1,-6
Cc1ccccc1Oc1ncccc1C(=O)/C(C#N)=C/N(C)C,35,1,1,2,0.7,-1
Cc1cc(=O)c2cc(Br)ccc2[nH]1,23,0.5,52*,3,0.8,-7
Cc1ccccc1C(=O)/C=C1/c2ccccc2CC(C)(C)N1C,41,0.4,58*,4,0.6,12
O=[N+]([O-])c1ccccc1/C=N/Nc1nccnc1Cl,28,1,-3,7,0.7,19
